Experimental data from PubChem BioAssay (NCATS).
Where “and” joins values, the source holds several entries; their conditions need not be identical. Identical values can stand only once. Records with an inconclusive call do not appear. Where a call stands in place of a potency, no number is given. Calls of active or inactive are those of the source. Unless noted, calls follow the shape of the full dose curve.

Tests used:
[1] = qHTS assay for small molecule agonists of retinoid X receptor alpha signaling (AID 588544); settings: HEK293T RXRa-UAS-bla, beta-lactamase reporter, 18 h; 530 nm emission
[2] = target: Retinoic acid receptor RXR-alpha (Homo sapiens) (UniProt P19793); test: as above; settings: HEK293T RXRa-UAS-bla, beta-lactamase reporter, 18 h; series mostly up to 76.7 µM
Sequence of Retinoic acid receptor RXR-alpha (Homo sapiens) (P19793 whole entry, looked up): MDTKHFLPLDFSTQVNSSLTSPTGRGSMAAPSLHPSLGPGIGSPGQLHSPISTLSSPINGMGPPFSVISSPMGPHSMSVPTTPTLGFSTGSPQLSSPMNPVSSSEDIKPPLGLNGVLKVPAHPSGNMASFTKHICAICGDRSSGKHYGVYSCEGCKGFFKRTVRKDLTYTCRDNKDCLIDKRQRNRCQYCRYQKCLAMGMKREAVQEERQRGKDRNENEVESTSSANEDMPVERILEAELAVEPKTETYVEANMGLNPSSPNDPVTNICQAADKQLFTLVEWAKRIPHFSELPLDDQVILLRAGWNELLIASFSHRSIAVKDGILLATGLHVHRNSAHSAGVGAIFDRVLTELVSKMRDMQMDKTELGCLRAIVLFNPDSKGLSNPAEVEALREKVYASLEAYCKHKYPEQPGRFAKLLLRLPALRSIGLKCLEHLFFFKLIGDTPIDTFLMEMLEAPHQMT

[3] = target: Thyroid hormone receptor beta (Homo sapiens) (UniProt P10828); test: qHTS assay for small molecule agonists of thyroid hormone receptor beta signaling (AID 588545); settings: TR-UAS-bla GripTite HEK 293, beta-lactamase ratio, agonist mode, 18 h, percent of T3 response, DMSO as zero; series mostly up to 76.7 µM
Sequence of Thyroid hormone receptor beta (Homo sapiens) (P10828 whole entry, looked up): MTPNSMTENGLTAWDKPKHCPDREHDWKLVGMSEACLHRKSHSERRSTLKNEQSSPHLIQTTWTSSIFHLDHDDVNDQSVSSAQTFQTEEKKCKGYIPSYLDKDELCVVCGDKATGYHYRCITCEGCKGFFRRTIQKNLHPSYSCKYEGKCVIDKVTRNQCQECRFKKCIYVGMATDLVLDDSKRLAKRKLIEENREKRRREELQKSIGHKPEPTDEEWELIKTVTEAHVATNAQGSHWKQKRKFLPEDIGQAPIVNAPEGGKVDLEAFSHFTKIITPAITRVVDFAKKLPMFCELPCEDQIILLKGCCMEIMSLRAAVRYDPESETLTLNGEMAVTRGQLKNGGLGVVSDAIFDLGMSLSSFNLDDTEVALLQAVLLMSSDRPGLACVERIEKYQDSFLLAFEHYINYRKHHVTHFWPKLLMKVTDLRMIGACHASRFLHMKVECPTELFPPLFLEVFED
Outline: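 TR-UAS-bla-GripTite HEK 293 cells in medium with 2% charcoal/dextran FBS, 0.1 mM NEAA and 1 mM sodium pyruvate were treated with titrated compounds for 18 hrs at 37 C. Beta-lactamase reporter was read with CCF4 dye (ex 405, em 460/530 nm); EC50 from Hill fits.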

[4] = qHTS assay for small molecule antagonists of retinoid X receptor alpha signaling (AID 588546; active = well fitted inhibition curve with a large enough effect in the signal ratio, with a control signal flat, not every such curve was filed as active; the % refers to the signal ratio;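 also: cells stimulated with 9-cis-retinoic acid as agonist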); settings: HEK293T RXRa-UAS-bla, beta-lactamase ratio, antagonist mode; measured here: W530 green channel, cytotoxicity proxy
Outline: (§1)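 Beta-lactamase reporter inhibition, read as CCF4 fluorescence ratio (ex 405, em 460/530 nm) after 2 h at RT. HEK293T UAS-bla cells, 2500/well, were stimulated with 9-cis-RA at 500 or 100 nM final alongside test compound for 18 h at 37 C.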

[5] = target: Retinoic acid receptor RXR-alpha (Homo sapiens) (UniProt P19793); test: as above; settings: HEK293T RXRa-UAS-bla, beta-lactamase ratio, antagonist mode
Outline: as §1

[6] = target: Thyroid hormone receptor beta (Homo sapiens) (UniProt P10828); test: qHTS assay for small molecule antagonists of thyroid hormone receptor beta signaling (AID 588547; active = well fitted inhibition curve with a large enough effect in the signal ratio, with a control signal flat, not every such curve was filed as active; the % refers to the signal ratio;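 also: cells stimulated with 0.4 nM T3 agonist during compound exposure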); settings: TR-UAS-bla HEK293, beta-lactamase ratio, antagonist mode, 18 h
Outline: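 TR-UAS-bla GripTite HEK293 cells in 2% charcoal/dextran FBS medium; compounds 0.59 nM to 92 uM with T3 at 0.4nM final, 18 h at 37 C. Beta-lactamase read by CCF4 fluorescence (460/530 nm); Hill fits gave IC50 and efficacy.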

[7] = target: Voltage-gated inwardly rectifying potassium channel KCNH2 (Homo sapiens) (UniProt Q12809); test: qHTS Assay for Small Molecule Inhibitors of the Human hERG Channel Activity (AID 588834; active = well fitted curve in the direction sought with a large enough effect; an effect the other way counts as inactive or inconclusive;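 also: top concentration of the series differs between compounds; lower thallium flux fluorescence means stronger hERG block; nearly all actives have a fitted effect of over 50% in size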); settings: U2OS BacMam hERG, FluxOR thallium flux fluorescence; series mostly up to 92.2 µM
Sequence of Voltage-gated inwardly rectifying potassium channel KCNH2 (Homo sapiens) (Q12809 whole entry, looked up): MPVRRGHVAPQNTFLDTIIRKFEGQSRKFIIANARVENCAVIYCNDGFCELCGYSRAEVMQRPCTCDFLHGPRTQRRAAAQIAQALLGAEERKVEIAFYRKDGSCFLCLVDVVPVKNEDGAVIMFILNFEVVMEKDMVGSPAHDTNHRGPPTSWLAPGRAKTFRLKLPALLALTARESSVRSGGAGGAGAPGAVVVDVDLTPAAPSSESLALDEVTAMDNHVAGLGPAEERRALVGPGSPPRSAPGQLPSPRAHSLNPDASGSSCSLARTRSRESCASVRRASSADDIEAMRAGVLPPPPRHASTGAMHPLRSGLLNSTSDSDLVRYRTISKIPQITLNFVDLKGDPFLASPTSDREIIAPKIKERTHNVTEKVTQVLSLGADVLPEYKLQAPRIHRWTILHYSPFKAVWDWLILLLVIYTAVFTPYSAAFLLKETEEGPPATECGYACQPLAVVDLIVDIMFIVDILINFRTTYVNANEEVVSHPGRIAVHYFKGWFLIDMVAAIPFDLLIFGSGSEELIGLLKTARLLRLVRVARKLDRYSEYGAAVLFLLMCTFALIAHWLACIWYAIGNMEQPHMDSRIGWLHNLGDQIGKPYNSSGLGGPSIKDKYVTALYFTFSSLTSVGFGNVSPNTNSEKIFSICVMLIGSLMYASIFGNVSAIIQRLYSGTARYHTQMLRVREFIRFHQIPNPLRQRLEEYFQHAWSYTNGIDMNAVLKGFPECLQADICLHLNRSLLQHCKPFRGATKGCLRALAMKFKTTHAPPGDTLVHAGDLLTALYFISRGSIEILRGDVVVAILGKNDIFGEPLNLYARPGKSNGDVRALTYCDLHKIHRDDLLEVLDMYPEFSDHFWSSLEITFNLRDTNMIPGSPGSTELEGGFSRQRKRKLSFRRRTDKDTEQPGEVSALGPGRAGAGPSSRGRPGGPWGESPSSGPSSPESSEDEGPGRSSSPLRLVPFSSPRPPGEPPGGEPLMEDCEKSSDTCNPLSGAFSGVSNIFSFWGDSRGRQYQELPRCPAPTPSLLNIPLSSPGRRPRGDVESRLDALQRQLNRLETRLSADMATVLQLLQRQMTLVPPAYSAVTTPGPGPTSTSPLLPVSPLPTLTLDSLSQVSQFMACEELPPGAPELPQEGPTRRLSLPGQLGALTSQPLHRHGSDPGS
Outline: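 U2OS cells BacMam-transduced with hERG, 2000 cells/well, compound ~10 min at 37 °C before stimulation buffer. FluxOR thallium flux fluorescence read kinetically on FDSS; decrease indicates block; AC50 from Hill fits.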

[8] = qHTS assay for small molecule agonists of the antioxidant response element (ARE) signaling pathway (AID 651741; active = well fitted activation curve with a large enough effect in the signal ratio; the % refers to the signal ratio; also: potency is read from the fitted curve at half-maximal effect); settings: HepG2 ARE-bla reporter, beta-lactamase FRET ratio, 16 h; series mostly up to 96 µM
Outline: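 HepG2 ARE-bla cells plated at 2,000 cells/well and incubated 5 h at 37 C/5% CO2 received 23 nL compound in DMSO. After 16 h at 37 C, LiveBLAzer B/G FRET substrate was applied for 2 h at room temperature and fluorescence read.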

[9] = qHTS assay for small molecule activators of the p53 signaling pathway (AID 651743; active = well fitted activation curve with a large enough effect in the signal ratio, not every such curve was filed as active; the % refers to the signal ratio); settings: HCT-116 p53RE-bla, beta-lactamase FRET ratio, 16 h; stronger effect = higher value
Outline: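 HCT-116 p53RE-bla, 4,000 cells/well; 5 h settle; cpd/DMSO 16 h, 37 C; LiveBLAzer B/G 2 h RT; fluorescence intensity.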

[10] = qHTS assay for small molecule disruptors of the mitochondrial membrane potential - 1 hr assay (AID 651754); settings: series mostly up to 92.2 µM; also: nearly all actives have a fitted effect of over 35% in size
Outline: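 HepG2 cells, attached overnight at 37C, were exposed to compound or DMSO vehicle for 1 hr at 37C, 5% CO2, then stained with Mito-MPS dye for 30 min. Red aggregate versus green monomer fluorescence reports membrane potential.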

[11] = qHTS assay for small molecule disruptors of the mitochondrial membrane potential - 5 hr assay (AID 651755); settings: JC-1-type ratio dye; series mostly up to 92.2 µM; also: nearly all actives have a fitted effect of over 40% in size
Outline: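 HepG2 cells (2,000/well), attached overnight, exposed to compound 5 hr at 37C, then Mito-MPS dye 30 min. Fluorescence read for monomers (490/535 nm) and aggregates (540/590 nm).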

[12] = target: Tumor necrosis factor (Homo sapiens) (UniProt P01375); test: qHTS assay to identify small molecules that stimulate Tumor Necrosis Factor-alpha (TNF-alpha) secretion (AID 651757; active = well fitted curve in the direction sought with a large enough effect in the signal ratio; the % refers to the signal ratio); settings: Human cells, HTRF 665/615 ratio; series mostly up to 92.2 µM
Sequence of Tumor necrosis factor (Homo sapiens) (P01375 whole entry, looked up): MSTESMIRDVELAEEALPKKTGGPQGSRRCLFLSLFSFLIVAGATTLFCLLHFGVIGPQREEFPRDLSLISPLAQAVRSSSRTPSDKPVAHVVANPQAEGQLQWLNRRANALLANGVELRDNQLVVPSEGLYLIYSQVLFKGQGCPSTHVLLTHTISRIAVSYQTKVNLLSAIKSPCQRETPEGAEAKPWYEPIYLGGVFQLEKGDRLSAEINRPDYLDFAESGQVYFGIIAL
Outline: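 THP-1 cells were exposed to compounds for 17 hrs at 37 C, after which secreted TNF-alpha was measured by homogeneous HTRF (TR-FRET) using cryptate- and XL665-labeled anti-TNF-alpha antibodies, read after 3 hr at room temperature.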

[13] = target: Peroxisome proliferator-activated receptor alpha (Homo sapiens) (UniProt Q07869); test: qHTS assay for small molecule agonists of the peroxisome proliferator-activated receptor alpha (PPARalpha) signaling pathway (AID 651778; active = well fitted curve in the direction sought with a large enough effect; an effect the other way counts as inactive or inconclusive); settings: PathHunter PPARalpha complementation, chemiluminescence, 6 h; stronger effect = higher value
Sequence of Peroxisome proliferator-activated receptor alpha (Homo sapiens) (Q07869 whole entry, looked up, the tested form may be a part): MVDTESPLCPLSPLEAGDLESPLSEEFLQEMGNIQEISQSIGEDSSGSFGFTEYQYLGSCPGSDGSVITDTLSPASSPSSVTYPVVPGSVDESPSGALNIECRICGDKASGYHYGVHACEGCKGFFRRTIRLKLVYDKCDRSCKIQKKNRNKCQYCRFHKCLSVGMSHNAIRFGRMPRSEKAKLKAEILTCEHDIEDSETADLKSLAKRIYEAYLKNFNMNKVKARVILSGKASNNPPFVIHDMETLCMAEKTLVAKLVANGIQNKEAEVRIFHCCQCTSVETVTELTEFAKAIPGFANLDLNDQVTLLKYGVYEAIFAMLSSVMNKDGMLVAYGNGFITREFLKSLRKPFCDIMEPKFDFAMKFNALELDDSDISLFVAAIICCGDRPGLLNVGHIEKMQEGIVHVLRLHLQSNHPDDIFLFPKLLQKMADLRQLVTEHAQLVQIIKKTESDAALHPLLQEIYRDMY
Outline: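 Enzyme-fragment complementation assay in which ligand-bound PPARalpha translocates and forms an active enzyme that generates chemiluminescence. Cells were plated overnight, exposed to compound for 6 hr at 37 C, and then given detection reagent for 60 min at room temperature.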

[14] = qHTS assay for small molecule agonists of the antioxidant response element (ARE) signaling pathway measured by Nrf2-dependant transcriptional activity (AID 720636; active = well fitted curve in the direction sought with a large enough effect in the repeat runs; an effect the other way counts as inactive or inconclusive;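 also: HepG2 cells with an ARE-driven luciferase reporter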); settings: ARE-luc HepG2, Nrf2 luciferase reporter, 16 h; series mostly up to 92.4 µM
Outline: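 Cells: ARE-luc HepG2 with Nrf2-responsive luciferase. Medium contained 1% dialyzed FBS. Compound exposure lasted 16 hr at 37 C and 5% CO2, followed by ONE-Glo luciferase detection.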

[15] = qHTS assay for small molecule antagonists of the retinoid-related orphan receptor gamma (ROR-gamma) signaling pathway - cell viability counter screen (AID 720652; active = well fitted curve in the direction sought with a large enough effect in the repeat runs; an effect the other way counts as inactive or inconclusive;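 also: compound exposure lasted 16 hr before ATP read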); settings: RORgamma reporter cell line viability counter screen; series mostly up to 92.2 µM
Outline: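 Counter screen in CHO cells carrying TET-inducible ROR-gamma and an ROR response element-luciferase reporter; cells plated 5 hr, compound pinned, doxycycline added, then 16 hr at 37 C. Viability read as intracellular ATP by CellTiter-Glo luminescence.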

[16] = qHTS assay for small molecule agonists of the antioxidant response element (ARE) signaling pathway measured by Nrf2-dependant transcriptional activity - cell viability counter screen (AID 720653; active = well fitted curve in the direction sought with a large enough effect in the repeat runs; an effect the other way counts as inactive or inconclusive); settings: ARE-bla HepG2 viability, CellTiter-Glo ATP luminescence, 16 h; stronger effect = lower value
Outline: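 ARE-bla HepG2 cells treated with compounds for 16 h at 37C; this counter screen measures viability as intracellular ATP by CellTiter-Glo luminescence after 30 min at room temperature.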

[17] = qHTS assay for small molecule activators of the nuclear factor-kappa B (NF-kB) signaling pathway (AID 651749; active = well fitted activation curve with a large enough effect in the signal ratio; the % refers to the signal ratio); settings: NF-kB-bla ME-180 cells, beta-lactamase FRET ratio, 16 h; stronger effect = higher value
Outline: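 Incubation lasted 16 hr at 37C in 5% CO2 after 23 nL compound addition to ME-180 NF-kB-bla cells. Activation appears as beta-lactamase-mediated FRET loss.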

[18] = target: Nuclear receptor ROR-gamma (Homo sapiens) (UniProt P51449); test: qHTS assay for small molecule antagonists of the retinoid-related orphan receptor gamma (ROR-gamma) signaling pathway (AID 651802; active = well fitted curve in the direction sought with a large enough effect; an effect the other way counts as inactive or inconclusive; also: nearly all actives have a fitted effect of over 60% in size); settings: ROR-gamma antagonist cell reporter assay; series mostly up to 92.2 µM
Sequence of Nuclear receptor ROR-gamma (Homo sapiens) (P51449 whole entry, looked up): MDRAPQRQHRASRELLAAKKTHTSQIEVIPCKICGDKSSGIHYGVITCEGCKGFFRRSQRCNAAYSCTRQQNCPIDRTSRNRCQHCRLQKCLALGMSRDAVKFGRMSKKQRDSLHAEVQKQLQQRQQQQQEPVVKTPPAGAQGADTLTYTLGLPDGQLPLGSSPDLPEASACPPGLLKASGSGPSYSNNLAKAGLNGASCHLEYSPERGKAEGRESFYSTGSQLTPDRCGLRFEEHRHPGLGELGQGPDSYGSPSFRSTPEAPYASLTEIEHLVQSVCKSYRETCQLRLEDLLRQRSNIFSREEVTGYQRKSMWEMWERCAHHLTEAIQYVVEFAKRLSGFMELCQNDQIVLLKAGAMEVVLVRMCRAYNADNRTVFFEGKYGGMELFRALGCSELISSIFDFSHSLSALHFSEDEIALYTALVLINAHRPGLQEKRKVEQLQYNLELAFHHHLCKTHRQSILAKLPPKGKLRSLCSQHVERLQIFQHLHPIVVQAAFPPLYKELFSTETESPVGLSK
Outline: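 CHO cells carrying TET-inducible ROR-gamma and an ROR response element–luciferase reporter were exposed to compound, then induced with doxycycline. After 16hr at 37C, luminescence was read; lower signal indicates antagonism.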

[19] = qHTS assay to identify small molecules that stimulate interleukin-8 (IL-8) secretion (AID 651758; active = well fitted activation curve with a large enough effect in the signal ratio; the % refers to the signal ratio); settings: HTRF ratio (665/615); series mostly up to 92.2 µM
Outline: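 THP-1 cells (2000/well) exposed to compound 16 h at 37 C; secreted IL-8 then detected by HTRF with cryptate- and XL665-labelled anti-IL-8 antibody pair after 1-3 h at room temperature.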

[20] = qHTS assay for environmental chemicals that activate the Aryl hydrocarbon Receptor (AhR) signaling pathway (AID 651777; active = well fitted curve in the direction sought with a large enough effect; an effect the other way counts as inactive or inconclusive; also: nearly all actives have a fitted effect of over 15% in size); settings: 1A2-DRE human hepatoma cells, luciferase, 24 h; activation: stronger effect = higher value
Outline: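 1A2-DRE human hepatoma reporter line; 1,200 cells/well; cmpd or DMSO 24 h, 37 C/5% CO2; One-Glo 30 min RT; luciferase lum.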

SMILES	max response [1]	outcome [2]	outcome [3]	max response [4]	max response [5]	activity change % (negative = inhibition) [6]	Potency [7]	Potency [8]	activation [9]	Potency [10]	Potency [11]	Potency [12]	max response [13]	outcome [14]	Potency [15]	max response [16]	activation [17]	Potency [18]	Potency [19]	activation [20]
O=P(O)(OCc1ccccc1)OCc1ccccc1	6.08%	inactive	inactive	-0.49%	-5.97% (inactive)	0.248% (inactive)	inactive	inactive	-2.58% (inactive)	inactive	inactive	inactive	1.76% (inactive)	inactive	inactive	2.28% (inactive)				
Fc1ccccc1	-11.1%	inactive	inactive	-11.6%	-5.23% (inactive)	-5.64% (inactive)	inactive	inactive		inactive	inactive	inactive	1.57% (inactive)	inactive	inactive	8.77% (inactive)	0.343% (inactive)	inactive		
OC1CCCC1	-0.127%	inactive	inactive	-8.22%	5.18% (inactive)	8.64% (inactive)	inactive	inactive		inactive	inactive	inactive	1.11% (inactive)	inactive	inactive	-3.18% (inactive)	1.54% (inactive)	inactive	inactive	
Nc1cc([N+](=O)[O-])ccc1C(=O)O	8.72% and -23.6%	inactive	inactive	-12.5% and -8.81%	19.8% (inactive) and -9.41% (inactive)	7.18% (inactive) and -9.31% (inactive)	inactive	inactive	-3.96% (inactive) and 3.5% (inactive)		inactive	inactive	-7.92% (inactive) and -2.55% (inactive)	inactive	inactive	-7.64% (inactive) and 3.66% (inactive)		inactive		3.7% (inactive) and 3.8% (inactive)
CCCCC(CC)C(=O)O (stereo not drawn)	12.4%	inactive	inactive	-3.23%	4.48% (inactive)	-2.96% (inactive)	inactive	inactive		inactive	inactive	inactive	-2.43% (inactive)	inactive	inactive	-5.11% (inactive)				
Cc1ccc(C)c(O)c1	0.17%	inactive	inactive	-5.88%	6.26% (inactive)	1.01% (inactive)	inactive	inactive	0.75% (inactive)		inactive	inactive	-1.27% (inactive)	inactive	inactive	0.808% (inactive)		inactive	inactive	0.145% (inactive)
CCNc1cc(O)ccc1C	-5.56%	inactive	inactive	-2.01%	1.41% (inactive)	14.6% (inactive)	inactive	59.6 µM (active)	-1.04% (inactive)	inactive	inactive		-6.44% (inactive)	inactive	inactive	9.97% (inactive)		inactive		6.45% (inactive)
CCOc1cc(OCC)c(C(C)=O)cc1OCC	4.48%	inactive	inactive	1.94%	7.64% (inactive)	-7.72% (inactive)	inactive		-3.93% (inactive)	inactive	inactive	inactive	0.501% (inactive)	inactive	inactive	3.21% (inactive)	2.04% (inactive)	inactive	inactive	3.71% (inactive)
O=C(O)CCSSCCC(=O)O	1.51%	inactive	inactive	-12%	-2.74% (inactive)	-3.23% (inactive)	inactive	inactive		inactive	inactive	inactive	-1.98% (inactive)	inactive	inactive	0.366% (inactive)	-1.14% (inactive)	inactive	inactive	-0.395% (inactive)
CC(=O)OCCC(C)C	-5.59%	inactive	inactive	-8.93%	2.22% (inactive)	8.77% (inactive)	inactive	inactive	-1.24% (inactive)	inactive	inactive	inactive	-9.14% (inactive)	inactive	inactive	-11% (inactive)				0.441% (inactive)
